We go through seven compounds from PubChem BioAssay (EPA / NIEHS).

A short description of assay [1]: ATG_GRE_CIS: Attagene CIS-FACTORIAL HepG2 Assay for human Glucocorticoid Response Elements (GRE) (AID 2282947). To be noted: HepG2 GRE cis-reporter, Attagene multiplex mRNA; actives raise or lower the signal. In outline: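 Reporter transcripts read by RT-PCR with capillary electrophoresis fluorescence after a 24 h chemical exposure of HepG2 cells transiently transfected with multiple cis-element reporter units. Gain or loss fitted against DMSO.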

The nature of assay [2]: ATG_ISRE_CIS: Attagene CIS-FACTORIAL HepG2 Assay for human Interferon Regulatory Factor 1 (IRF1) binding to an Interferon-Stimulated Response Element (ISRE) (AID 2282948). As to conditions: HepG2 ISRE cis-reporter (Attagene), mRNA transcription readout; actives raise or lower the signal. In outline: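 Endogenous transcription factor activity read as reporter transcript abundance via RT-PCR and capillary electrophoresis. HepG2 cells transiently transfected, 24 h chemical exposure. Gain or loss fitted against DMSO baseline.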

The nature of assay [3]: ATG_M_32_CIS: Attagene CIS-FACTORIAL HepG2 Assay for M32 Transcription Factor (Internal Marker) (AID 2282949).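 Note: background control marker of the multiplexed CIS panel rather than a real target.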 As to conditions: HepG2 Attagene cis-factorial M32 reporter, mRNA; actives raise or lower the signal. In outline: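 HepG2 transfectants (cis-regulated reporter transcription units) dosed 24 h. Reporter mRNA by RT-PCR plus CE, analysed as gain or loss relative to DMSO.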

Assay [4] can be described thus: ATG_M_06_CIS: Attagene CIS-FACTORIAL HepG2 Assay for M06 Transcription Factor (Internal Marker) (AID 2282950). As to conditions: HepG2 Attagene CIS-FACTORIAL M06 internal marker reporter; actives raise or lower the signal. In outline: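 Steps: transfect HepG2 with multiplexed cis-element reporter constructs; dose chemical 24 h; extract RNA with DNase treatment; reverse-transcribe, PCR-amplify, 6-FAM label, HpaI digest; separate fragments by capillary electrophoresis. Activity fitted both directions versus DMSO.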

Assay [5] addresses Hypoxia-inducible factor 1-alpha (Homo sapiens) (UniProt Q16665). Put plainly: ATG_HIF1a_CIS: Attagene CIS-FACTORIAL HepG2 Assay for human Hypoxia Inducible Factor 1 (HIF1A) (AID 2282951). To be noted: HepG2 Attagene cis-factorial HIF1a reporter transcription; actives raise or lower the signal. In a few lines:
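Transient MRTU transfection of human HepG2 liver cells, 24 h compound treatment, then total RNA isolation, oligo(dT) reverse transcription, PCR amplification, fluorescent labelling and capillary electrophoresis of reporter fragments. Gain or loss relative to DMSO.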

Assay [6] concerns the target Heat shock factor protein 1 (Homo sapiens) (UniProt Q00613). Put plainly: ATG_HSE_CIS: Attagene CIS-FACTORIAL HepG2 Assay for human Heat Shock Transcription Factor 1 (HSE) (AID 2282953). To be noted: HepG2 HSE cis-reporter, Attagene RNA transcription; actives raise or lower the signal. In a few lines: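 Cells were transfected with cis-element-driven reporter constructs, dosed for 24 h, then total RNA was reverse-transcribed and reporter cDNA amplified, FAM-labelled and digested with HpaI. Fragments were resolved by capillary electrophoresis; gain or loss was fitted against DMSO.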

Assay [7] is described as follows: ATG_MRE_CIS: Attagene CIS-FACTORIAL HepG2 Assay for human Metal Responsive Element (MRE) (AID 2282954). As to conditions: HepG2 MRE cis-reporter transcription, Attagene multiplex; actives raise or lower the signal. In a few lines:
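Endogenous MRE-dependent transcription read as reporter mRNA in transiently transfected human HepG2 cells at 24 h. RNA reverse-transcribed, PCR-amplified, labelled and resolved by capillary electrophoresis; gain or loss relative to DMSO.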

Assay [8] is described as follows: ATG_PBREM_CIS: Attagene CIS-FACTORIAL HepG2 Assay for human Phenobarbital-responsive Enhancer Module (PBREM) (AID 2282955). As to conditions: HepG2 PBREM cis-reporter, Attagene multiplexed transcription; actives raise or lower the signal. In outline: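 Endogenous transcription factors in human liver HepG2 cells drive a PBREM cis-element reporter, whose transcript level after 24 h treatment is quantified by RT-PCR with capillary electrophoresis; activity fitted in both directions against DMSO.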

The nature of assay [9]: ATG_PXRE_CIS: Attagene CIS-FACTORIAL HepG2 Assay for human Pregnane X Receptor Element (PXRE) (AID 2282957). To be noted: HepG2 Attagene CIS-FACTORIAL PXRE reporter, mRNA; actives raise or lower the signal. In a few lines:
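Fluorescent capillary electrophoresis of amplified reporter cDNA gave the signal, collected 24 h after dosing HepG2 cells that held transfected cis-element reporter constructs.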

A short description of assay [10]: ATG_PPRE_CIS: Attagene CIS-FACTORIAL HepG2 Assay for human Peroxisome Proliferator-activated Response Element (PPRE) (AID 2282958). To be noted: HepG2 PPRE cis-element reporter, Attagene transcription factor profiling; actives raise or lower the signal. In outline: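 HepG2, transient MRTU transfection (cis promoter elements, endogenous TFs). 24 h dosing. RNA → oligo(dT) RT → PCR → 6-FAM primer extension → HpaI digest → CE. Bidirectional fit vs DMSO.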

Assay [11] in a line: ATG_Sox_CIS: Attagene CIS-FACTORIAL HepG2 Assay for human SRY-box transcription factor (SOX) (AID 2282960). As to conditions: HepG2 Attagene cis-factorial SOX reporter, mRNA; actives raise or lower the signal. In a few lines:
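Endogenous factor activity in human liver HepG2 cells carrying transfected cis-regulated reporter units. RNA taken 24 h post-dose, reverse-transcribed, PCR-amplified and sized by capillary electrophoresis. Gain or loss of signal fitted relative to DMSO.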

The target in assay [12] is Transcription factor Sp1 (Homo sapiens) (UniProt P08047). Put plainly: ATG_Sp1_CIS: Attagene CIS-FACTORIAL HepG2 Assay for human Specificity Protein 1 (Sp1) (AID 2282961). As to conditions: HepG2 Sp1 cis-reporter transcription, actives raise or lower the signal. In a few lines:
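Transient MRTU-transfected HepG2, 24 h compound exposure. Total RNA → oligo(dT) RT → PCR of reporter → 6-FAM primer extension → HpaI digest → CE. Endpoint fitted both directions vs DMSO.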

Assay [13] is described as follows: ATG_SREBP_CIS: Attagene CIS-FACTORIAL HepG2 Assay for human Sterol Regulatory Element Binding (SREBP) (AID 2282962). As to conditions: HepG2 Attagene cis-factorial SREBP reporter, mRNA; actives raise or lower the signal. In outline: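 Endogenous SREBP activity read as cis-element-driven reporter transcript in transiently transfected HepG2, 24 h post-dosing; quantified via RT-PCR plus capillary electrophoresis of fluorescent fragments. Gain or loss of signal fitted relative to DMSO baseline.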

Assay [14] has as its target Signal transducer and activator of transcription 3 (Homo sapiens) (UniProt P40763). Put plainly: ATG_STAT3_CIS: Attagene CIS-FACTORIAL HepG2 Assay for human Signal Transducer and Activator of Transcription 3 (STAT3) (AID 2282963). As to conditions: HepG2, Attagene cis-factorial STAT3 reporter transcription; actives raise or lower the signal. In a few lines: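 Readout is reporter transcript quantified by RT-PCR and capillary electrophoresis, with 6-FAM primer extension and HpaI digestion. Total RNA is taken 24 h after dosing transiently transfected HepG2 carrying cis-regulated reporter units. Bidirectional fit against DMSO.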

Assay [15] is described as follows: ATG_TCF_b_cat_CIS: Attagene CIS-FACTORIAL HepG2 Assay for human T-Cell-Factor with beta-catenin (TCF/b-cat) (AID 2282965). As to conditions: HepG2 TCF/beta-catenin cis-reporter transcription, actives raise or lower the signal. In outline: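 Endogenous transcription factor activity is captured through cis-promoter reporter constructs transiently introduced into human HepG2 liver cells. Induced reporter mRNA is measured after 24 h and fitted bidirectionally relative to DMSO.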

The nature of assay [16]: ATG_TAL_CIS: Attagene CIS-FACTORIAL HepG2 Assay for human TAL Basal Promoter (AID 2282966).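 Note: background control endpoint measuring basal TAL promoter reporter mRNA not a specific factor.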 To be noted: HepG2 Attagene cis-factorial TAL promoter reporter; actives raise or lower the signal. In a few lines:
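Transiently transfected HepG2 (cis-regulated reporter units), 24 h treatment, mRNA read by fluorescent CE after RT-PCR; bidirectional fit, DMSO baseline.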

The target of assay [17] is Paired box protein Pax-6 (Homo sapiens) (UniProt P26367). Put plainly: ATG_Pax6_CIS: Attagene CIS-FACTORIAL HepG2 Assay for human Paired Box 6 (PAX6) (AID 2282956). As to conditions: HepG2 CIS-FACTORIAL PAX6 reporter transcription, RNA readout; actives raise or lower the signal. In outline:
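Read-out is reporter transcript level, measured by RT-PCR with fluorescent primer extension and capillary electrophoresis after 24 h dosing of transfected HepG2 cells. Activity in either direction fitted relative to DMSO control.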

A short description of assay [18]: ATG_RORE_CIS: Attagene CIS-FACTORIAL HepG2 Assay for human RAR-related Orphan Receptor Element (RORE) (AID 2282959). As to conditions: HepG2 Attagene cis-factorial RORE reporter, mRNA; actives raise or lower the signal. In a few lines: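 Transient MRTU transfection of human HepG2 liver cells (FuGene 6); 24 h compound exposure; TriZol RNA, oligo(dT) RT, PCR, FAM labeling, HpaI cut, CE fragment analysis. DMSO = negative control/baseline.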

The nature of assay [19]: ATG_TA_CIS: Attagene CIS-FACTORIAL HepG2 Assay for human TA Basal Promoter (AID 2282964). As to conditions: HepG2 Attagene CIS-factorial TA basal promoter reporter; actives raise or lower the signal. In outline:
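Steps: transfect HepG2 with MRTUs; dose 24 h; isolate RNA, DNase-treat, reverse-transcribe; PCR and FAM-label reporter cDNA; digest with HpaI 2h at 37 C; run capillary electrophoresis. Activity fitted both directions against DMSO.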

Where a structure was tested more than once in an assay, its records may differ in their call. Active and inactive are the calls of the source. Rule for the calls: active = hit-call score of the fitted dose curve at least 0.9, where 1 is the maximum; inactive = score below 0.9.

Chain of Signal transducer and activator of transcription 3 (Homo sapiens) (P40763 whole entry, looked up): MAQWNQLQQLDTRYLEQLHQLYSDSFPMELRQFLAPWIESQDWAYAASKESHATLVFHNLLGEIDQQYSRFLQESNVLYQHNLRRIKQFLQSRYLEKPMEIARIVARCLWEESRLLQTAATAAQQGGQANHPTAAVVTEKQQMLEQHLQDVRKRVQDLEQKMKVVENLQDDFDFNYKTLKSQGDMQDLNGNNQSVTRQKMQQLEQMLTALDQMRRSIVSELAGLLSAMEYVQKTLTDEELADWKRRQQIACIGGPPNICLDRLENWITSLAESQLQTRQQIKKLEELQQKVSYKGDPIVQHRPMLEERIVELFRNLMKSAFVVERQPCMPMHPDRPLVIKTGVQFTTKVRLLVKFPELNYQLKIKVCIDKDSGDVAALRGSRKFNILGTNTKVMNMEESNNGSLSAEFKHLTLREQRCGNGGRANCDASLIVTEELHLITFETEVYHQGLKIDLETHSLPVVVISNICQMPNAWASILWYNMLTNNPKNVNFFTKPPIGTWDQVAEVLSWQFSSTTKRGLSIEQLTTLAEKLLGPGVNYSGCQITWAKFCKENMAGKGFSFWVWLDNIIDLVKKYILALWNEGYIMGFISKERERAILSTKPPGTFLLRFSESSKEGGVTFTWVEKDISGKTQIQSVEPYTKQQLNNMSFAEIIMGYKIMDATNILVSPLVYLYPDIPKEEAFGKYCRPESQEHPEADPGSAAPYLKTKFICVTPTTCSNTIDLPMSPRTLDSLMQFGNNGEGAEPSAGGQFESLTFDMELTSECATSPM
Chain of Hypoxia-inducible factor 1-alpha (Homo sapiens) (Q16665 whole entry, looked up, the tested form may be a part): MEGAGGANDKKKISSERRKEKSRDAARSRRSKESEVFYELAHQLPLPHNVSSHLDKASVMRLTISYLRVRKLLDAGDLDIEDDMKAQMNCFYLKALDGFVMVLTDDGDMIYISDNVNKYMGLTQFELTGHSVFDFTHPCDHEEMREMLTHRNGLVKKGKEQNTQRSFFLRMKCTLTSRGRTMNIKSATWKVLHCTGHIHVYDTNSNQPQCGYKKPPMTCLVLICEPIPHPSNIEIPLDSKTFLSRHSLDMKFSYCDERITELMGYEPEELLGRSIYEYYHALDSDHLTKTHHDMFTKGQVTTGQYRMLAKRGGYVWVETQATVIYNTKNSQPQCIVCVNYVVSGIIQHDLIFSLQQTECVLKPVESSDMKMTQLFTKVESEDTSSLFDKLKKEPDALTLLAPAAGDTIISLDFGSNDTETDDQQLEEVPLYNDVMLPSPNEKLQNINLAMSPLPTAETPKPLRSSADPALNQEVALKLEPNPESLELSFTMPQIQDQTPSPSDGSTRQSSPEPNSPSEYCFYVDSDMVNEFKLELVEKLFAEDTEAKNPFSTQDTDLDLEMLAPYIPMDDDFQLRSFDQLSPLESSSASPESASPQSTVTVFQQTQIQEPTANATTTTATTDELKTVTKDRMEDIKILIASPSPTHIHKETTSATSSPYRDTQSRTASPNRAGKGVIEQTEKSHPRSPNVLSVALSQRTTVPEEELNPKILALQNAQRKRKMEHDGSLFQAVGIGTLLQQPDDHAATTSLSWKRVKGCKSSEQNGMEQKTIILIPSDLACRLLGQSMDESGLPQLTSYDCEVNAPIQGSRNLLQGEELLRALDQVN
Chain of Paired box protein Pax-6 (Homo sapiens) (P26367 whole entry, looked up): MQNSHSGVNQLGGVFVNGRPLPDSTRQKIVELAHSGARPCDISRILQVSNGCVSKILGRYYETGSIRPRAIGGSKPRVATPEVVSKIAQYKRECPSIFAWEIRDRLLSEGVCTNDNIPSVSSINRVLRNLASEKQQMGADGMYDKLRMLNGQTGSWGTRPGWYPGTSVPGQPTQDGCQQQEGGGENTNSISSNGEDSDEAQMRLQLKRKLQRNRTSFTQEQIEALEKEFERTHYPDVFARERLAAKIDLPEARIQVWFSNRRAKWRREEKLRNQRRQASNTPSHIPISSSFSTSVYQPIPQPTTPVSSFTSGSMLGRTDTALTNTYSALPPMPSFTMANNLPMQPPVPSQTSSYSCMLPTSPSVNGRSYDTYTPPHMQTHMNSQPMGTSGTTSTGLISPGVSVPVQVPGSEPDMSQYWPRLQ
Chain of Transcription factor Sp1 (Homo sapiens) (P08047 whole entry, looked up): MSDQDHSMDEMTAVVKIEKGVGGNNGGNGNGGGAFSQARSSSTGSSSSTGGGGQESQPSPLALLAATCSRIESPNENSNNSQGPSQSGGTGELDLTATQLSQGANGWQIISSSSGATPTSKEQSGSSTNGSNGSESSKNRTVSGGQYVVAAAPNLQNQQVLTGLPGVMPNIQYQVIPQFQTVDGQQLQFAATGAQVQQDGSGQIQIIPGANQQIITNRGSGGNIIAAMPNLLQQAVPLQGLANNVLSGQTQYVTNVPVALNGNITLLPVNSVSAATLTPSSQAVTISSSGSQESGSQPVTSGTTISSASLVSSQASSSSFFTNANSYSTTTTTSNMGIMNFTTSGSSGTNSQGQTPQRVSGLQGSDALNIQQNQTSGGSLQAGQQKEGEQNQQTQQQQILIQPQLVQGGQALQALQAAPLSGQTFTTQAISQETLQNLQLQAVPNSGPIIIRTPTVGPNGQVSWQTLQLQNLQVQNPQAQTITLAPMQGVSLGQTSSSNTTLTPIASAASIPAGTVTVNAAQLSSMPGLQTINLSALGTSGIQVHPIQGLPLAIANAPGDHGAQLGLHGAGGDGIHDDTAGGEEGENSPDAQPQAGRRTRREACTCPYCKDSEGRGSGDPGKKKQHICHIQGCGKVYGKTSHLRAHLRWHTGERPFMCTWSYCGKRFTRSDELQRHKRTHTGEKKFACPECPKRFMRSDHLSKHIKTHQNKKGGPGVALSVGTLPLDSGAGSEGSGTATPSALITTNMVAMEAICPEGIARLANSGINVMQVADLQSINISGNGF
Chain of Heat shock factor protein 1 (Homo sapiens) (Q00613 whole entry, looked up, the tested form may be a part): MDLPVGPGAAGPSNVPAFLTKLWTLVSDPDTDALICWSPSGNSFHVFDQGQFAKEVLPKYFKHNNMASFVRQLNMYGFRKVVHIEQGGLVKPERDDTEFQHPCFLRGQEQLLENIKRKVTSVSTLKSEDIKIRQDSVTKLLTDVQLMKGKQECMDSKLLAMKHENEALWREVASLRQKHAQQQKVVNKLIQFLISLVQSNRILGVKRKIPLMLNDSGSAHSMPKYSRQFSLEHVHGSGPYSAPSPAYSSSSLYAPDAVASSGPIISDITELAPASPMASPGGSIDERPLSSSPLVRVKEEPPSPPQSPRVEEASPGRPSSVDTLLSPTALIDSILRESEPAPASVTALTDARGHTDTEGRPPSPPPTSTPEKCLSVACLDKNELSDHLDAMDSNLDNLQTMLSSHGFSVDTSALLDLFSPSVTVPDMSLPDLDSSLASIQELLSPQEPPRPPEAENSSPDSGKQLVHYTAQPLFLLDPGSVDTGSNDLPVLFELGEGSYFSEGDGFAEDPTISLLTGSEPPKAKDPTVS

A word on the AC50: it is the concentration giving half of the maximal activity seen. On to `CCn1nc(C)c2c1C(=O)NCC(c1ccc(O)cc1)=N2`, for which the outcome in assay [1], in [2], in [3], in assay [4], in assay [5] and in assay [6] was inactive. The compound was classed as inactive in [7], in assay [8], in assay [9], in assay [10], in [11] and in assay [12]. Besides, the result in assay [14], in assay [15] and in [16] was inactive. Besides, the AC50 in [13] was 2.82 µM (active).

`FC(F)=C(F)C(F)(F)C(F)(F)C(F)(F)C(F)(F)C(F)(F)C(F)(F)F`: the call in assay [1], in [2], in assay [3], in assay [4], in assay [5] and in assay [7] was inactive. Besides, the outcome in assay [8], in [17], in assay [9], in assay [10], in assay [18] and in assay [11] was inactive. The call in assay [12], in assay [13], in assay [14], in [15] and in assay [16] was inactive. The AC50 in assay [15] was 234 µM (active).

With `S=P(N1CC1)(N1CC1)N1CC1`, the compound was called inactive in [1], in [2], in assay [3], in assay [4], in [5] and in assay [7]. The outcome in [8], in assay [17], in [10], in [18], in assay [11] and in assay [12] was inactive. Besides, the outcome in assay [13], in [14], in assay [19], in assay [15] and in [16] was inactive. The concentration at half-maximal activity (AC50) was 12.1 µM (active) [middle of 4 runs] in assay [9] and 157 µM (active) in [13].

As to `FC(F)C(F)(F)COCC1CO1` (configuration not stated), the compound was classed as inactive in assay [1], in [2], in assay [3], in [4], in assay [5] and in [7]. Besides, the result in assay [8], in assay [9], in [10], in assay [18], in [11] and in assay [12] was inactive. The compound was called inactive in assay [13], in assay [14], in [19], in assay [15] and in assay [16].

For `O=C(O)c1cccc(C[C@@H]2COc3ccc(OCc4nc5cc(F)ccc5s4)cc3[C@@H]2O)c1`, the result in assay [1], in assay [3], in [4], in assay [5], in assay [8] and in assay [9] was inactive. Moreover, the compound was classed as inactive in [18], in assay [11], in [12], in [13], in assay [14] and in assay [16]. Also, the half-maximal activity concentration (AC50) in assay [2] is 163 µM (active); in assay [6], 168 µM (active); in assay [7] it was 154 µM (active); in assay [15] it was 37.8 µM (active).

Turning to `OC(CCl)CCl`, the result in [1], in assay [2], in assay [3], in assay [4], in assay [5] and in [7] was inactive. For the same compound, the outcome in [8], in assay [17], in assay [9], in assay [10], in assay [18] and in assay [11] was inactive. In addition, the result in assay [12], in assay [13], in [14], in [19], in [15] and in assay [16] was inactive.

Take `c1ccc2ncccc2c1`: the compound was called inactive in assay [1], in assay [2], in [3], in assay [4], in [5] and in assay [6]. In addition, the compound was called inactive in assay [7], in assay [8], in assay [9], in assay [10], in [18] and in assay [11]. Also, the outcome in [12], in assay [13], in assay [14], in [19], in assay [15] and in assay [16] was inactive.
